According to PubChem BioAssay AID1347421 (Sanford-Burnham Center for Chemical Genomics, 2020):
In all, about 1,500 compounds were measured (“activity”: median about 2, lowest 2% from about -18 on). What follows is part of a selection rich in the lowest values, with near analogues and random picks from the rest. The source made the active and inactive calls.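 Rule for the calls: active = inhibition of at least 40% at 10 µM; inconclusive = no clear call, values can overlap the other calls; inactive = the rest.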

Biological target: Sulfhydryl oxidase 1 (Homo sapiens) (UniProt O00391)
Sequence (O00391 whole entry, looked up): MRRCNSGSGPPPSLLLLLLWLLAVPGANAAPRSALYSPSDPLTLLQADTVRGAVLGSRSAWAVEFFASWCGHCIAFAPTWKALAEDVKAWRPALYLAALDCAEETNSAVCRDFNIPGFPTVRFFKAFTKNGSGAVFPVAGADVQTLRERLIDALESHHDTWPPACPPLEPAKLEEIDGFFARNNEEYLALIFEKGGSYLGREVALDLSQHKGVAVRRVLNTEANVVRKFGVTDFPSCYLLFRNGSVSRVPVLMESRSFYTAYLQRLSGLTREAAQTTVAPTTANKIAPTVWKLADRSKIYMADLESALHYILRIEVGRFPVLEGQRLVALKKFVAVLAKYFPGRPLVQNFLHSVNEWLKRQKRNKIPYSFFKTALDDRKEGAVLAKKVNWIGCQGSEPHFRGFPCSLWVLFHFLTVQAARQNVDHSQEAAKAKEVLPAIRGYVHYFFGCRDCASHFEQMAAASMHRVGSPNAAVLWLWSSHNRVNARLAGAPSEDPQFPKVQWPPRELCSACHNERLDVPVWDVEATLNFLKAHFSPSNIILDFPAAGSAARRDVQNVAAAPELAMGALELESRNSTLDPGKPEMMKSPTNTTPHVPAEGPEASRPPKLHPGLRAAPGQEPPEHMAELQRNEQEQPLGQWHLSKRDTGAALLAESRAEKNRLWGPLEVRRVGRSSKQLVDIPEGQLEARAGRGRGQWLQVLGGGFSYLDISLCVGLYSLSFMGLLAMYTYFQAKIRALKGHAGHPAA
Assay: human QSOX1 sulfhydryl oxidase inhibition – biochemical, ROS-Glo luminescence, single concentration, confirmation (AID 1347421);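 note: 0% = DMSO wells with enzyme and 100% = wells lacking QSOX1 enzyme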
Conditions: recombinant hQSOX1, RNase A substrate, ROS-Glo H2O2 luminescence; at 10 µM

| SMILES | activity |
| --- | --- |
| O=C(Nc1ccc(-c2nc3ccccc3[nH]2)cc1)c1ccccn1 | 5.8% |
| Cc1nc(C)c(CN2C[C@H]3OC(=O)N(CCCc4ccc(F)cc4)[C@H]3C2)nc1C | 8.2% |
| COc1ccc2oc3nc(=O)c4ccccc4c-3cc2c1 | -123% (inactive) |
| COc1ccc(C(C)N(C)Cc2nc(-c3ccc(OC)cc3OC)oc2C)cc1 (stereo not given) | 5.7% |
| CSc1ncc(CN2CCCC(CO)(CCOc3ccccc3)C2)cn1 (stereo not given) | 10.5% |
| Cc1noc(C)c1CC(=O)N1CCCC(CCC(=O)N(C)CCc2ccccn2)C1 (stereo not given) | 5.3% |
| CCS(=O)(=O)c1ncc(CN(C)CC(O)c2ccccc2)n1Cc1ccccc1 (stereo not given) | 6.9% |
| Cc1cc(C)c(C(=O)N2CCCC(CCC(=O)N(C)CCc3ccccn3)C2)c(=O)[nH]1 (stereo not given) | 7.3% |
| CCN1CCN(c2ncc3c(n2)CC(c2ccc(OC)c(OC)c2)CC3=O)CC1 (stereo not given) | -19% (inactive) |
| O=C(NCC(c1ccc(F)cc1)N1CCCC1)c1cn(CCN2CCOCC2)nn1 (stereo not given) | 2.4% |
| Cc1occc1C(=O)Nc1ccc([N+](=O)[O-])cn1 | 17.1% |
| Cc1cc(Br)c(S(=O)(=O)NCc2ccncc2)cc1C | 3.4% |
| O=C(Nc1n[nH]c(C2CCCCC2)n1)N1CCOC2(CCCC2)C1 | 1% |
| CN1CCCCCC1C(=O)NCc1cccnc1N1CCN(c2ccccn2)CC1 (stereo not given) | -5.2% (inactive) |
| COc1cc(C)nc(NC(=O)Nc2cccc(Cl)c2)n1 | -2.3% (inactive) |
| COc1cccc(CN2CCCC(NCc3ccc4nonc4c3)C2)c1 (stereo not given) | -3.2% (inactive) |
| OC(COc1ccccc1CNCCc1cnccn1)CN1CCSCC1 (stereo not given) | 7.9% |
| O=C(Nc1cccc(-n2cccn2)c1)C1CCCN1Cc1cnc[nH]1 (stereo not given) | -25.6% (inactive) |
| CCn1c(C2CCCO2)nc2ccccc21 (stereo not given) | -18.1% (inactive) |
| COC(=O)c1ccc(CNC(=O)CC2C(=O)NCCN2Cc2cccs2)cc1 (stereo not given) | 2.8% |
| C=CCNC(=O)CCc1ccc(S(=O)(=O)NC)cc1 | -11.4% (inactive) |
| CCn1c(CN2CCCC2)nc2ccccc21 | -5.8% (inactive) |
| CCN(CC)S(=O)(=O)Cc1ccccc1Cl | -19.9% (inactive) |
| O=C(c1cc(S(=O)(=O)N2CCOCC2)c(Cl)cc1Cl)N1CCSCC1 | -18.4% (inactive) |
| CCC1=[C+]c2c(NCc3cccnc3)nc(C)nc2S1 | -5.8% (inactive) |

| SMILES | activity |
| --- | --- |
| CC(C)NC(=O)C1CCN(C2CCN(C3CCSCC3)CC2)CC1 | 0.2% |
| COc1cc(C(=O)NC2CCCCC2)ccc1OC1CCN(C(C)=O)CC1 | 3.4% |
| CCOC(=O)N1CCC(N2CCOC(CC3CCCCC3)C2)CC1 (stereo not given) | 6.1% |
| Cc1ccccc1C(=O)Nc1ccccc1C(=O)N(C)C | -20% (inactive) |
| O=C(CCC1CCCN(Cc2ccccn2)C1)N1CCN(Cc2ccccc2)CC1 (stereo not given) | -0.9% (inactive) |
| Fc1ccccc1-c1noc2c1CN(Cc1ccc3c(c1)OCCO3)CC2 | -4.5% (inactive) |
| CC(C)Oc1cccc(NC(=O)Nc2ccccc2)c1 | 6.3% |
| O=C1N(CC2CCCCC2)CCCC1(O)CN1CCCOCC1 (stereo not given) | 4.1% |
| CN(Cc1cccs1)C(=O)c1ccc(OC2CCN(S(C)(=O)=O)CC2)c(Cl)c1 | 12.2% |
| O=C(Nc1cccc(-n2cnnn2)c1)C1CCCN1CCCC(F)(F)F (stereo not given) | -2.9% (inactive) |
| CN(CCc1ccccn1)[C@@H]1CCN(Cc2ccc(C#CCO)s2)C[C@H]1O | 4.2% |
| CN(C)S(=O)(=O)c1ccc(CCC(=O)N2CCOCC2)cc1 | 1.9% |
| COc1ccccc1CCN1CCC(CN(C)C(=O)c2cscn2)CC1 | -1.8% (inactive) |
| FC(F)(F)c1cc(-c2ccco2)nc(N2CCCCC2)n1 | -20.8% (inactive) |
| CC(=O)n1nc(NCc2ccccc2)nc1NCc1ccccc1 | -22% (inactive) |
| O=C1CCCN1CCCNCc1cccc(OCC(O)CN2CCCCCC2)c1 (stereo not given) | 5.6% |
| CC(C)C(=O)N1CCN(c2ccc(NC(=O)c3ccccn3)cc2)CC1 | 7.7% |
| Cc1occc1-c1nnc2n1N=C(c1ccccc1)CS2 | -19.7% (inactive) |
| C=CCC1(CC=C)CCCN1C(=O)c1cn(CC2COc3ccccc3O2)nn1 (stereo not given) | -0.3% (inactive) |
| CN(CCOc1ccccc1)Cc1nc(-c2ccccn2)no1 | 3.2% |
| CCCn1cc(CN2CCOC(CCc3ccccc3)C2)c(C)n1 (stereo not given) | -1.5% (inactive) |
| CCN1CCN(CC(O)COc2cccc(CNCCCSC)c2)CC1 (stereo not given) | 9.1% |
| COCCCNc1nc2nonc2nc1N(C)CCN1CCOCC1 | -1.4% (inactive) |
| NC(=O)C1CCCN(Cc2cn(-c3ccccc3)nc2-c2ccc3c(c2)OCO3)C1 (stereo not given) | -1.5% (inactive) |
| COc1cccc(CC2CN(C3CCSCC3)CCO2)c1 (stereo not given) | 10.9% |

| SMILES | activity |
| --- | --- |
| CCC(=O)Oc1ccc(-c2nc(-c3cccc(OC)c3)no2)cc1 | 86.9% (active) |
| NC(=O)C1(N2CCCCC2)CCN(C(=O)C2CCC(=O)N(C3CCCC3)C2)CC1 (stereo not given) | 5.6% |
| O=C1CCC(C(=O)N2CCC3(C=Cc4ccccc43)CC2)CN1CCc1ccccn1 (stereo not given) | 3.8% |
| CCOC(=O)C1CCN(C(=O)CCc2ccc(OC)cc2)CC1 | -2% (inactive) |
| CCN1CCCC1CN(CC1CCN(CCOC)CC1)C(=O)CCc1ccc(=O)[nH]n1 (stereo not given) | 6.9% |
| Cc1cc(S(=O)(=O)n2ccnc2)c(C)c(C)c1C | -0.1% (inactive) |
| CCN(CC)CC(=O)N1CCOC(Cc2ccccc2Cl)C1 (stereo not given) | 2.5% |
| O=C(CN1C(=O)CCNC1=O)N1CCC(OCc2ccccc2)CC1 | 2.9% |
| COc1ccc(OC2CCN(C(=O)C3CC3)CC2)c(C(=O)NCCCN2CCOCC2)c1 | 2% |
| Cc1ccc(S(=O)(=O)N2CCC(C(=O)N3CCN(c4ccccn4)CC3)CC2)cc1 | -18.7% (inactive) |
| O=C(CN1CCCCCC1)Nc1ccc(Cl)cc1 | -10% (inactive) |
| O=C(O)c1ccc(S(=O)(=O)N2CCSCC2)cc1 | -3% (inactive) |
| c1ccc(-c2nn3c(-c4ccco4)nnc3s2)nc1 | -4.2% (inactive) |
| CCn1cc(-c2nc(-c3ccccn3)no2)cn1 | 44.4% (active) |
| O=C(CCc1ccsc1)N1CCOC(Cc2ccccc2Cl)C1 (stereo not given) | 20.5% |
| COc1cc(CN2CC[C@@H](N3CCCCCC3)[C@H](O)C2)ccc1F | 0.7% |
| O=C(CCN1CCCO1)N1CCCC(N2CCN(c3cccc(C(F)(F)F)c3)CC2)C1 (stereo not given) | -0.1% (inactive) |
| CC(C)Oc1cccc(C(=O)Nc2ncn[nH]2)c1 | -3.3% (inactive) |
| COc1ccc(S(=O)(=O)N2CCCC(C(=O)NC3CC3)C2)cc1OC (stereo not given) | -18.9% (inactive) |
| COc1ccccc1C(=O)C1CCCN(Cc2ccc(OCCO)cc2)C1 (stereo not given) | 1.5% |
| NCc1ccccc1SC1=[C+]C=C[C+]=C1CN1CCOCC1 | -11.3% (inactive) |
| Cc1oc(-c2cccs2)nc1CN(C)C(C)c1cccs1 (stereo not given) | 2.7% |
| C=CCCC(=O)N1CCC2(CCCN(Cc3ccc(F)c(F)c3)C2=O)C1 (stereo not given) | -1.3% (inactive) |
| CCC1=[C+]c2c(nc(C)nc2N2CCOCC2)S1 | -20.3% (inactive) |
| Cc1ccc(NC(=O)CN2CCc3ccccc3C2)cc1 | -21.7% (inactive) |

| SMILES | activity |
| --- | --- |
| COc1ccc(S(=O)(=O)N2CCCC2)cc1N(C)S(C)(=O)=O | -11% (inactive) |
| FC(F)(F)c1cc(-c2ccco2)nc(NCc2cccs2)n1 | -4.8% (inactive) |
| COc1cccc(C(=O)C2CCCN(Cc3ccc4cccc(F)c4n3)C2)c1 (stereo not given) | -23.5% (inactive) |
| COCC(=O)Nc1ccc(S(=O)(=O)N2CCCC(C)C2)cc1 (stereo not given) | 7.5% |
| COc1cc(CNCc2ccc(F)cc2)ccc1OCC(O)CN1CCOCC1 (stereo not given) | 2.4% |
| Cc1ccc(NC(=O)c2cc(C)c(C)o2)cc1C | -0.4% (inactive) |
| CC(=O)Nc1ccc(S(=O)(=O)N2CCN(C(=O)N3CCCCCC3)CC2)cc1 | -1.3% (inactive) |
| COc1ccccc1/C=C/CN1CCNC(=O)C1CC(=O)NCCOc1cccnc1 (stereo not given) | -2% (inactive) |
| CN(C)CCC1CN(C(=O)CSc2ccccc2)CCO1 (stereo not given) | 4.2% |
| C=CCn1cc(CNC2CC(=O)N(Cc3cccc(F)c3)C2)c(C)n1 (stereo not given) | -1.3% (inactive) |
| O=C(Nc1ccc2c(c1)OCCO2)c1ccc(=O)[nH]n1 | -1.3% (inactive) |
| CN(Cc1n[nH]c2c1CCCCC2)CC1(c2cccc(F)c2)CCOC1 (stereo not given) | 4% |
| O=C(Cc1ccccc1F)Nc1ccc2c(c1)CN(Cc1ccoc1)CC2 | -1.9% (inactive) |
| COc1ccc(C(N)=O)cc1S(=O)(=O)NC(C)C | -19.1% (inactive) |
| C=CCn1nnnc1NCc1ccc(F)cc1 | 7.4% |
| COc1ccc(CNCCn2cccn2)c(OCC(O)CN2CCCC2)c1 (stereo not given) | 1.2% |
| CSc1ncc(CN2CCCC(C(=O)c3cccc(OC(C)C)c3)C2)cn1 (stereo not given) | 8.6% |
| Cc1cc(C)c(S(=O)(=O)Nc2ncn[nH]2)c(C)c1 | -18.4% (inactive) |
| O=C(c1cc2ccccc2oc1=O)N1CCOC(CC2CCCCC2)C1 (stereo not given) | 0.4% |
| O=C(Nc1ccccc1)N1CCN(c2nsc3ccccc23)CC1 | -22.1% (inactive) |
| CSCc1ccc(C(=O)N2CCC3(CCCN(CC(C)(C)C)C3)C2)o1 (stereo not given) | -0.7% (inactive) |
| O=C(Cn1nnc(-c2cccs2)n1)NCCC1=CCCCC1 | -7.9% (inactive) |
| CC(C)Oc1ccc(NC(=O)CCN2C(=O)c3ccccc3C2=O)cc1 | 0.6% |
| c1ccc(-c2noc(CN3CCN(Cc4ccc5c(c4)OCO5)CC3)n2)cc1 | 7.5% |
| O=C(NCCCOc1cccnc1)C1CCC(=O)N(CCCc2ccccc2)C1 (stereo not given) | 12.4% |

| SMILES | activity |
| --- | --- |
| CC(C)Cn1c(CN(C)Cc2ccco2)cnc1S(=O)(=O)CC1CCCO1 (stereo not given) | 4.1% |
| c1ccc(Cc2nn3c(-c4cccs4)nnc3s2)cc1 | -5.3% (inactive) |
| Cc1cnc(C)c(N2C[C@H]3OC(=O)N(C4CCCC4)[C@H]3C2)n1 | 7.1% |
| COc1ccc(F)c(CN2CCCC3(CCN(S(=O)(=O)N(C)C)C3)C2=O)c1 (stereo not given) | 0.3% |
| Fc1ccc(C2(c3noc(-c4cn[nH]c4)n3)CCOC2)cc1 (stereo not given) | 2.1% |
| O=C1CCC(C(=O)N2CCC(Oc3cccc(F)c3)CC2)CN1CCc1ccccn1 (stereo not given) | 0.7% |
| COCCN1CCCC(O)(CN2CCCCCC2)C1=O (stereo not given) | 10.4% |
| Cc1ccc(S(=O)(=O)NC2CCCCC2)cc1C(N)=O | -20.3% (inactive) |
| COc1ccc(C(=O)C2CCCN(Cc3ccc4cc(F)ccc4n3)C2)cc1OC (stereo not given) | 1.1% |
| Cc1ccccc1C(=O)Nc1c(Cl)ccc2nsnc12 | 0.9% |
| O=C(CCc1ccncc1)N1CCOC(Cc2ccccc2Cl)C1 (stereo not given) | 3.1% |
| O=C(Cn1ccnc1)N(CC1CCN(C2Cc3ccccc3C2)CC1)CC1CCCO1 (stereo not given) | 7.8% |
| Cc1cc(Oc2ccccc2)nc(Oc2ccc(=O)n(-c3ccccc3)n2)n1 | -9.1% (inactive) |
| CCN(CC)C(=O)C1CCCN(Cc2nc(-c3ccc(Cl)cc3)oc2C)C1 (stereo not given) | 4.3% |
| O=C(Nc1ccccc1N1CCN(C(=O)c2ccc(Cl)cc2)CC1)c1ccco1 | 0.8% |
| COc1ccc(N2CCN(C3CCCN(Cc4nc5ccccc5nc4C)C3)CC2)cc1 (stereo not given) | 7.9% |
| COCCn1c(CN(C)Cc2cccnc2)cnc1S(=O)(=O)CC(C)(C)C | 7.7% |
| CC(C)(C)NC(=O)CN1C(=O)CCC1=O | -0.4% (inactive) |
| COCCN1C(=O)C(=O)/C(=C(\O)c2ccc(OC)cc2C)C1c1cccnc1 (stereo not given) | -3% (inactive) |
| CCSCCn1ncc(N2CCNCC2)cc1=O | 1.4% |
| CC(=O)Nc1cccc(C(=O)N2CCN(c3ccccc3)CC2)c1 | 5.9% |
| CS(=O)(=O)N(CC(=O)N1CCCC1)Cc1ccc(F)cc1 | -19.7% (inactive) |
| CN(CCc1ccccn1)C(=O)CCC1CCCN(C(=O)Cc2cccnc2)C1 (stereo not given) | 4.4% |
| CSc1ncc(Cl)c(C(=O)Nc2ccc(Br)cc2)n1 | -12.9% (inactive) |
| COC(=O)C1CCCCN1C(=O)c1ccc2oc(C(C)C)nc2c1 (stereo not given) | 4.4% |
